In PubChem BioAssay (NCI) one finds growth data, which are given here for 40 compounds.

This is part of a sample that, as a whole, favours compounds with a hit. Of some 83,000 tested, about 20% had one in any assay.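 For each line, cells grew in 96-well plates with the test compound present at a single concentration for 48 hours.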 A number with no mark means an inactive call. Active and inactive are the calls of the source.

The experiment deals with COLO 205 colon. Put plainly: NCI-60 one-dose screen, 48 h (100 = growth as untreated, 0 = no growth, -100 = all killed). The note with it: 10 µM unless noted. The method, then: Cells are grown in 96 well plates and exposed to the test compound for 48 hours. Compounds are tested at a single concentration, which is 10^-5 M for most compounds. The reported endpoint is percent growth (GI% or GIPRCNT), where numbers from 0 - 100% represent growth inhibition, and numbers from -100% - 0 represent cell death. For example, a value of 40 represents 60% growth inhibition. A value of 0 means no net growth occurred over the course of the experiment. A value of -40 indicates 40% of cells at the beginning of the experiment died by the end of the experiment. A value of -100 means all cells are dead at the end of the experiment.
NCI-60 Human Tumor Cell Lines Screen was performed using the standard one-dose NCI protocol, which is described in more detail at https://dtp.cancer.gov/discovery_development/nci-60/default.htm.
Compounds with GIPRCNT values below 10 were considered active. Activity score was based on GIPRCNT using the following formula: […]
Score is 0 for GIPRCNT values of 100 or above, 50 for GIPRCNT values of 0, and 100 for GIPRCNT values of -100.
Consider `O=C(CSc1nnc(-c2cc(-c3ccc(Cl)cc3)nc3ccccc23)n1-c1ccccc1)Nc1ccc(Cl)cc1`, for which the growth was 115%. With `COC(=O)c1c(C(=O)OC)c2ccc3c4ncccc4ccc3n2c1C(=O)c1ccc(C)cc1` the figure was 98.8%; with `O=S(=O)(Nc1ccc(Br)cc1)c1ccc(-c2cnc(C3CC3)o2)cc1`, 23.9%; with `COc1cc2cc(Oc3ccc(NC(=O)Nc4ccc(Cl)c(Cl)c4)cc3)c(C)nc2cc1OCCN1CCCCC1`, 112%. Under `N=C(N)c1ccc(-c2ccc(-c3ccccc3)s2)nc1` stands -6.33% (active); under `C#CCOc1cccc(Nc2c(Cl)c(CCl)nc3ccc(Oc4ccccc4)cc23)c1`, 83.2%; under `C=C(C)[C@@H]1CC[C@]2(COC(=O)c3cccnc3)CC[C@]3(C)[C@H](CC[C@@H]4[C@@]5(C)CCCN(C(=O)c6cccnc6)C(C)(C)[C@@H]5CC[C@]43C)[C@@H]12`, 27.9%.

For the compound `O=C(Nc1ccccc1)Nc1ccccc1CNc1nc(Nc2ccc(OCCN3CCCC3)cc2)ncc1Cl`, the growth is 33%. Under `C=C(C)[C@@H]1CC[C@]2(C(=O)NC(C)=O)CC[C@]3(C)[C@H](CC[C@@H]4[C@@]5(C)CCCNC(C)(C)[C@@H]5CC[C@]43C)[C@@H]12` stands -59% (active). With `COC(=O)c1nc(-c2ccccc2)oc1S(=O)(=O)N1CCN(c2ccc(OC)cc2)CC1` the figure was 61.7%; with `OC1CSSC1Cn1cnc2c(Nc3ccc(F)c(Cl)c3)ncnc21` (stereo not given), 111%; with `Clc1nc(N2CCC[N+]3(CC2)CC[N+]2(CCCNCC2)CC3)nc(N2CCC[N+]3(CC2)CC[N+]2(CCCNCC2)CC3)n1` (stereo not given), 106%. With `COc1ccc(S(=O)(=O)N(C)c2oc(-c3ccc(Cl)cc3)nc2C#N)cc1` the figure was 97.9%; with `Nc1ncc(-c2ccc3ncnc(N4CCc5cc(F)c(Cl)cc54)c3c2)cc1C=O`, 19.6%; with `O=c1ccc2c(ccc3ncccc32)o1`, 107%. Regarding `O=C(Nc1ccc(Oc2cccc(F)c2)c(Cl)c1)c1cnccn1`, the growth is 15.5%.

In the case of `CCOC(=O)c1cc(C(=O)c2cc(OC)cc(OC)c2)n2ccccc12`, the growth is 13.5%. Take `Cc1[nH]c(C(=O)Nc2ccc(C(N)=O)cc2OC(C)C)c(Cl)c1Cl`: the growth is 115%.

In the case of `CC(C)c1nc(N(C)S(C)(=O)=O)nc(-c2ccc(F)cc2)c1/C=C/C(=O)C[C@@H](O)CC(=O)O`, the growth is 112%. `Cc1cc(C)n(C(=O)CSc2nc3sc4c(c3c(=O)n2-c2ccccc2)CCCCC4)n1`: the growth is 115%. Under `O=C(O)CCCN1C(=O)CSC1=S` stands 120%. With `COc1ccc(/C(C)=C(\c2ccc(Cl)cc2)c2ccc(OCCCN(C)C)cc2)cc1` the figure was 15%; with `O=c1c(Cc2ccc(F)cc2)cc(-c2ccccc2)nn1C/C(=N/O)c1ccccc1`, 47.9%. Regarding `COc1cc(CNC(=O)CCCC/C=C/C(C)C)ccc1OCc1cn(-c2cccc([N+](=O)[O-])c2)nn1`, the growth was 107%. With `O=C1/C(=C/c2ccc(Br)cc2)COc2ccc(O)cc21` the figure was 86.8%.

As for `CNC1=C([N+](=O)[O-])C(c2ccc(OC)cc2)C(C#N)=C(c2ccc[nH]2)O1` (stereo not given), the growth is 107%. Under `CCN1C(=O)N(CC)C2C1NN=c1s/c(=C\c3ccccc3)c(=O)n12` (stereo not given) stands -2.49% (active). Turning to `COc1ccc(NC(=O)CSc2oc(-c3ccccc3)nc2S(=O)(=O)c2ccc(Cl)cc2)c(OC)c1`, the growth was 82.4%. Under `COC(=O)c1nc(-c2ccccc2)oc1S(=O)(=O)NCC(c1ccc(Cl)cc1)N1CCCCC1` (stereo not given) stands 72.1%. Under `CCCCCCCC/C=C\CCCCCCCCOc1ccc(CC(=O)NCC[N+]2(C)CCCC2)cc1` stands -74.1% (active); under `CCCN1C2CCC1/C(=C\c1ccc(OC)cc1)C(=O)/C2=C/c1ccc(OC)cc1`, 76%; under `C=CCn1c(SCC(=O)Nc2ccc(C(=O)/C=C/c3cc(OC)c(OC)c(OC)c3)cc2)nnc1-c1cc(-c2ccc(S(N)(=O)=O)cc2)nc2ccccc12`, 109%. With `CCN1C(=O)N(CC)C2C1NN=c1s/c(=C\c3ccc(F)cc3)c(=O)n12` (stereo not given) the figure was 5.08% (active). `O=c1oc2ccccc2cc1-c1nn(-c2ccccc2)cc1/C=N/Nc1nc(-c2ccccc2)c(N=Nc2ccccc2)s1`: the growth is 72.8%.

As to `CC(C)(C)n1cc(-c2ccnc(NCCNS(=O)(=O)c3ccc(C(F)(F)F)cc3)c2)c(-c2ccccc2)n1`, the growth is 87.3%. With `O=C(c1ccccc1)[C@@H](c1ccccc1)[C@]1(O)C(=O)Nc2ccccc21` the figure was 84.1%; with `Cc1ccc(NC(=O)c2ccc(Nc3ncnc4c3cnn4-c3cccc(F)c3)cc2)cc1`, 109%. With `CCOC(=O)C1=CCC(n2cc(F)c(=O)[nH]c2=O)O1` (stereo not given) the figure was 109%; with `O=C1c2ccccc2-c2c1c1ccncc1c(=O)n2CCCn1ccnc1`, 56.4%; with `CC1(C)CC[C@]2(CO)CC[C@]3(C)[C@H](CC[C@@H]4[C@@]5(C)CC[C@H](O)C(C)(C)[C@@H]5CC[C@]43C)[C@H]2[C@H]1O`, 93.8%.
